Screening data deposited in PubChem BioAssay by National Center for Advancing Translational Sciences (NCATS).
ELG1 genotox: qHTS screen for small molecules that induce genotoxicity in human embryonic kidney (HEK293T) cells expressing luciferase-tagged ELG1; HEK293T ELG1-luciferase reporter, luminescence, 16 h; 330,000 compounds, 1.3% hits; AID 504466, 2011; Potency, µM (titrated, usually from 46 µM), actives largely listed as activators; note: nearly all actives have a fitted effect of over 60% in size
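Screening used a luciferase reporter fused to human ELG1 in HEK293T cells. Luminescence was read on a CCD plate imager after 16 hr exposure and 30 min ONE-Glo incubation.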
NPC1 promoter act: qHTS Assay for NPC1 Promoter Activators; Huh7 NPC1 promoter luciferase reporter, 24 h; Potency, µM (titrated, usually from 9.22 µM), most hits filed as activators; 320,000 compounds, 2.4% hits; AID 485313, 2010; note: nearly all actives have a fitted effect of over 60% in size
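Stable NPC1-promoter luciferase Huh7 line; cpd (DMSO) 24 h, 37 °C, 5% CO2; Amplite luciferase reagent 10 min RT; luminescence readout. qHTS format.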
SMN2 splice enh: qHTS Assay for Enhancers of SMN2 Splice Variant Expression; HEK293 SMN2-luciferase splicing reporter, luminescence, 30-36 h; Potency, µM (highest dose often 46.1 µM), most hits filed as activators; 210,000 compounds, 2.8% hits; note: nearly all actives have a fitted effect of over 55% in size
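HEK293 cells carry an SMN2 […]–luciferase reporter in which exon 7 inclusion puts luciferase in frame. Cells were plated 10-12 h before compound addition, then incubated 30-36 h at 37C. ONE-Glo luminescence was read; sodium butyrate at 4.5 mM final served as control.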
KinaseGlo FLuc: Counterscreen for Luciferase (Kinase-Glo TM) Inhibition; Potency, µM (doses to about 38.3 µM), actives largely listed as inhibitors; Kinase-Glo luciferase, ATP luminescence, 8 min; AID 1379, 2008; Luciferin 4-monooxygenase (Photuris pensylvanica), Q27757; 200,000 compounds, 0.28% hits; note: nearly all actives have a fitted effect of over 60% in size
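Substrate mix (final 50 mM imidazole pH 7.2, 50 mM KCl, 7 mM MgCl2, 10 uM ATP, 0.01% Tween 20, 0.05% BSA) plus pin-tool compound, then Kinase-Glo detection mix; 8 min ambient, luminescence read.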
FLuc modulator: qHTS profiling assay for firefly luciferase inhibitor/activator using purifed enzyme and Km concentrations of substrates (counterscreen for miR-21 project); Luciferin 4-monooxygenase (Photinus pyralis), P08659; purified FLuc, Km substrates, luminescence inhibition; Potency, µM (highest dose often 57.5 µM), actives largely listed as inhibitors; 360,000 compounds, 6.9% hits; AID 588342, 2011; note: nearly all actives have a fitted effect of over 55% in size
Target sequence (P08659 whole entry, looked up): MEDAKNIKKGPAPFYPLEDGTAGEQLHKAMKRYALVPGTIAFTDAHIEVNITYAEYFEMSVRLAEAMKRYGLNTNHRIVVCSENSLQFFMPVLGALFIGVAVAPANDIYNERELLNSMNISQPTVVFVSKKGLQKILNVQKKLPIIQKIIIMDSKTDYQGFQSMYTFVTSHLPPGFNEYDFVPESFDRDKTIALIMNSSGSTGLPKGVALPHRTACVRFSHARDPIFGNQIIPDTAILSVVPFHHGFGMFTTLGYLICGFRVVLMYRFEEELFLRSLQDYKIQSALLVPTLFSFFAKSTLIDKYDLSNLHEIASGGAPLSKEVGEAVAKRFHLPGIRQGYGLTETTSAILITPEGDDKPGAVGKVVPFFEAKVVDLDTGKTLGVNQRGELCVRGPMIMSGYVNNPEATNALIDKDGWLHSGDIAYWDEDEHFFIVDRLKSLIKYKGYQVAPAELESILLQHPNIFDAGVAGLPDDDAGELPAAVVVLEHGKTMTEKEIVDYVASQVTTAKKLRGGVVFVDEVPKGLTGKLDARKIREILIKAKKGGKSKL
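Purified P. pyralis luciferase, 10 nM final, with Km-level 10 uM D-luciferin and 10 uM ATP in 50 mM Tris acetate pH 7.5, 10 mM Mg acetate, 0.01% Tween-20, 0.05% BSA; 6-point qHTS titration about 60 µM downward; luminescence read.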
Rab9 prom act: qHTS Assay for Rab9 Promoter Activators. Huh7 Rab9 promoter-luciferase reporter, luminescence, 24 h. Potency, µM (highest dose often 9.22 µM), actives largely listed as activators. 320,000 compounds, 2.8% hits. AID 485297, 2010; note: nearly all actives have a fitted effect of over 60% in size
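Using Huh7 cells stably transfected with Rab9 promoter–luciferase, compounds were incubated 24 h at 37 °C, 5% CO2; luciferase luminescence was read 10 min after reagent addition.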
Large screens that a line does not name were inactive. This is a sample that favours compounds with a hit; in the whole collection about 7.5% have one here. Calls come from the whole dose curve; as a rule, active = well fitted curve in the direction sought with a large enough effect; inconclusive = small, poorly fitted or top-dose-only effect, or another doubt; inactive = no such curve, though single readings can be large; an effect the other way counts as inactive or inconclusive.

CCSc1ncc(/C=N/Nc2ccc(Cl)cc2)n1C	ELG1 genotox inconclusive, NPC1 promoter act 1.6µM, SMN2 splice enh 20µM, FLuc modulator 3µM, Rab9 prom act 2.8µM
Fc1ccc(CNCCCSc2nnnn2-c2ccccc2)cc1	none (no result: ELG1 genotox, NPC1 promoter act, SMN2 splice enh, KinaseGlo FLuc, Rab9 prom act)
COCCOC(=O)c1c(C)oc2ccc(OC(=O)c3ccco3)cc12	FLuc modulator 24µM
Cc1ccccc1NC(=O)Cn1c(=O)oc2cc(Br)ccc21	none (no result: ELG1 genotox, NPC1 promoter act, SMN2 splice enh, KinaseGlo FLuc, Rab9 prom act)
Oc1ccc(Nc2nc(-c3ccccc3F)nc3ccccc23)cc1	none (no result: SMN2 splice enh, KinaseGlo FLuc)
CCCn1nnc(NC(=O)Cc2ccccc2)n1	none
CCC(=O)OC1(C)C(=O)C=C2C=C(CCCNC(=O)OC(C)(C)C)OC=C2C1=O (stereo not drawn)	none (no result: ELG1 genotox, NPC1 promoter act, FLuc modulator, Rab9 prom act)
COc1cccc(CN(C(=O)c2oc3ccccc3c2C)C2CCS(=O)(=O)C2)c1 (stereo not drawn)	none (no result: ELG1 genotox, NPC1 promoter act, KinaseGlo FLuc, Rab9 prom act)
Cc1csc(NC(=O)CCn2c(=O)sc3ccccc32)n1	FLuc modulator inconclusive
Fc1ccc(-c2csc(N3CCSCC3)n2)cc1	FLuc modulator 17µM
O=C(Nc1cccnc1)c1ccc(COc2ccccc2Cl)o1	FLuc modulator inconclusive
O=C(NCc1ccccc1Cl)c1ccc2ccccc2n1	ELG1 genotox inconclusive, NPC1 promoter act inconclusive, FLuc modulator 15µM, Rab9 prom act inconclusive (no result: SMN2 splice enh, KinaseGlo FLuc)
O=C(Nc1ccc(-c2ccc(N3CCCCC3)nn2)cc1)c1ccco1	ELG1 genotox inconclusive, NPC1 promoter act inconclusive, FLuc modulator 4.78µM, Rab9 prom act 2.82µM (no result: SMN2 splice enh, KinaseGlo FLuc)
CC(C)c1ccc(-c2noc(SCC(=O)N3CCCCC3)n2)cc1	FLuc modulator 2.4µM (no result: ELG1 genotox, NPC1 promoter act, SMN2 splice enh, KinaseGlo FLuc, Rab9 prom act)
NC(=O)c1ccc(-c2ccc(Br)cc2)o1	ELG1 genotox inconclusive, FLuc modulator 19µM
Cc1ccc(C(=O)O/N=C/c2ccc3c(c2)OCO3)cc1	FLuc modulator 1.2µM
CCN(CC)C(=O)c1sc(NC(=O)c2cccs2)c(C#N)c1C	none (no result: SMN2 splice enh)
COCc1nc(-c2ccc(-c3ccccc3)nc2OC)no1	NPC1 promoter act inconclusive, SMN2 splice enh 22µM, FLuc modulator inconclusive, Rab9 prom act 4µM
COc1cc(Cl)ccc1OCc1cc(C(=O)N2CCCC(OC)C2)no1 (stereo not drawn)	ELG1 genotox 5.8µM, NPC1 promoter act 2µM, FLuc modulator 5.4µM, Rab9 prom act 1.8µM (no result: SMN2 splice enh, KinaseGlo FLuc)
O=C(COC(=O)C1CC2CCCC(C1)C2=O)NNC(=O)c1ccccc1F (stereo not drawn)	none (no result: SMN2 splice enh, KinaseGlo FLuc)
CN(C)CCCNC(=O)c1cc2sc3ccccc3c2s1	ELG1 genotox inconclusive (no result: SMN2 splice enh)
COc1ccccc1C(=O)Nc1ccc2c(c1)CCCN2C(=O)c1ccccc1	FLuc modulator 9.5µM (no result: SMN2 splice enh, KinaseGlo FLuc)
Cc1ccc(Cn2nc(C)c(NC(=O)c3noc4c3CCCCC4)c2C)cc1	none
CCn1cc(C=C2C(=O)c3ccccc3C2=O)c2ccccc21	ELG1 genotox inconclusive, FLuc modulator 6.01µM
COc1cccc2cc(-c3nc(-c4ccccc4F)no3)c(=O)oc12	FLuc modulator 0.17µM (no result: ELG1 genotox, NPC1 promoter act, SMN2 splice enh, KinaseGlo FLuc, Rab9 prom act)
COc1cc(C(=O)OCCCN(C)C)cc(OC)c1OC	none (no result: SMN2 splice enh, KinaseGlo FLuc)
C/C(=N\OC(=O)c1ccc(C)cc1)c1c(C)nc2cc(C)ccn12	none
COc1ccc2nc(NC(=O)CSc3nc(SC)ns3)sc2c1	SMN2 splice enh inconclusive, FLuc modulator inconclusive, Rab9 prom act inconclusive
CCn1c(SCc2ccc(C(=O)Nc3nccs3)cc2)nnc1-c1ccc(N)cc1	FLuc modulator 16.9µM
COc1ccccc1/C=N/OC(=O)c1ccc(C)cc1	FLuc modulator 1.9µM (no result: SMN2 splice enh)
O=C(NCCN1C(=O)C2C3C=CC(C3)C2C1=O)Nc1cccnc1 (stereo not drawn)	none
Cc1cccc(C)c1N=C1NN=C(c2ccccc2F)CS1	none (no result: SMN2 splice enh, KinaseGlo FLuc)
COc1ccc(NC(=O)/C=C/c2ccc(F)cc2)cn1	NPC1 promoter act inconclusive, SMN2 splice enh inconclusive, FLuc modulator 11µM, Rab9 prom act inconclusive
